For 20 compounds, growth inhibition results are on record in PubChem BioAssay (NCI).

Assay [1] is described as follows: NCI Yeast Anticancer Drug Screen. Data for the rad50 strain (AID 155).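 Also: 0% = growth of vehicle-only cultures of the same strain.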 The conditions noted are these: S. cerevisiae rad50 strain growth inhibition; at 50.0 µM; hits give high values. An outline of the steps: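 Cells are treated with compound, grown, and their growth is then scored against vehicle-only cultures of the same repair-deficient yeast strain.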
Assay [2] is described as follows: NCI Yeast Anticancer Drug Screen. Data for the mec2-1 strain (AID 157). The conditions noted are these: S. cerevisiae mec2-1 strain, at 50.0 µM, hits give high values. An outline of the steps:
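Yeast mec2-1 mutant treated with compound. Readout: growth inhibition vs vehicle controls.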

Assay [3] can be described thus: NCI Yeast Anticancer Drug Screen. Data for the sgs1 mgt1 strain (AID 161).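 Also: 0% = growth of cultures given vehicle only.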 As to conditions: S. cerevisiae sgs1 mgt1 strain, at 50.0 µM, hits give high values. An outline of the steps:
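Genetically altered yeast, compound exposure, growth inhibition relative to vehicle.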

A short description of assay [4]: NCI Yeast Anticancer Drug Screen. Data for the cln2 rad14 strain (AID 165).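 Also: 0% = growth equal to vehicle treated cultures.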 The conditions noted are these: S. cerevisiae cln2 rad14 strain, at 50.0 µM, hits give high values. Summed up:
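cln2 rad14 yeast strain; compound exposure; growth inhibition read vs vehicle controls.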

Assay [5] in a line: NCI Yeast Anticancer Drug Screen. Data for the bub3 strain (AID 167). As to conditions: S. cerevisiae bub3 mutant strain, at 50.0 µM, hits give high values. Summed up: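 Part of a panel of yeast mutants defective in DNA damage repair or cell cycle regulation. Each strain is grown with compound, and inhibition is calculated relative to solvent-treated cultures.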
Assay [6] is described as follows: NCI Yeast Anticancer Drug Screen. Data for the mlh1 rad18 strain (AID 175). As to conditions: S. cerevisiae mlh1 rad18 strain growth inhibition; at 50.0 µM; hits give high values. An outline of the steps: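 Yeast w/ defined DNA-repair lesions; compound exposure; growth vs vehicle controls → % inhibition.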

Compounds without any hit were thinned out: in the full panel of roughly 79,000, 15% have a hit. Unmarked numbers belong to inactive results. Activity calls are given as the source filed them. Rule as the data show it: active = growth inhibition above about 70%; inactive = the rest.

With `C[n+]1cc(-c2ccccc2)cc2ccccc21`, the growth inhibition in assay [1] is -1.4%; in assay [2], 17.9%; in assay [3], -0.3%; in assay [4] it was -17.6%; in assay [5], 4.5%; in assay [6], -14.5%.
On to `O=C(Nc1c(Cl)cccc1Cl)Nc1c(Cl)cccc1Cl`, for which the growth inhibition in assay [1] was -0.95%; in assay [2] it was -4.85%; in assay [3], 21.1%; in assay [4] it was 6.7%; in assay [5], 16.8%; in assay [6], 10.9%.
For `Cc1oc2ccccc2c(=O)c1Cn1cnc2ccc([N+](=O)[O-])cc21`, the growth inhibition was -0.45% in assay [1]; 10.3% in assay [2]; 21.5% in assay [3]; 11.8% in assay [4]; 5.85% in assay [5]; 10.1% in assay [6].
Take `Cc1cc([N+](=O)[O-])ccc1NC(=O)c1c(Cl)c(Cl)c(C(=O)Nc2ccc([N+](=O)[O-])cc2C)c(Cl)c1Cl`: the growth inhibition in assay [1] is 38.5%; in assay [2] it was 28.1%; in assay [3] it was 34.9%; in assay [4], -34%; in assay [5], 7.9%; in assay [6], 45.1%.
As to `O=C1C2=C(Nc3ccccc3N2)OC1c1ccccc1Cl` (stereo not given), the growth inhibition in assay [1] is -0.95%; in assay [2] it was -11.7%; in assay [3] it was -22.1%; in assay [4] it was 6.7%; in assay [5], -21.8%; in assay [6], 4%.
In the case of `Cc1cc(C)c(OC(=O)c2ccc(C(=O)Oc3c(C)cc(C)cc3C)cc2)c(C)c1`, the growth inhibition in assay [1] is 13.8%; in assay [2] it was -1.65%; in assay [3] it was -4.85%; in assay [4] it was 0.25%; in assay [5], -1.6%; in assay [6], 14.9%.
Turning to `CCCCCCCCCCCCCCCCCCCCCCCC`, the growth inhibition in assay [1] was 0.1%; in assay [2], 2.3%; in assay [3], 18.7%; in assay [4], -53%; in assay [5], 21.7%; in assay [6], -13.2%.
Take `C=C1C(=O)O[C@H]2[C@H]1[C@H](OC(=O)/C(C)=C\C)CC(=C)[C@@H]1[C@H](O)[C@H]3O[C@@]3(C)[C@@]12O`: the growth inhibition in assay [1] was 3.85%; in assay [2], -14.8%; in assay [3], 21.2%; in assay [4], 5.25%; in assay [5], -5.95%; in assay [6], -18%.
Take `Cc1nc(C(=O)N=C(N)N)c(N)nc1-c1ccccc1`: the growth inhibition in assay [1] is -22.6%; in assay [2], -4.3%; in assay [3], -7.7%; in assay [4] it was -28.2%; in assay [5] it was -4.8%; in assay [6] it was -4%.
As for `O=C(c1ccccc1)c1ccc2ccccc2c1C(=O)O`, the growth inhibition was -8.25% in assay [1]; 9.6% in assay [2]; 4.85% in assay [3]; -69.3% in assay [4]; -5.65% in assay [5]; -17% in assay [6].
Take `CN(C)CC(O)CNC(=O)Nc1ccccc1` (stereo not given): the growth inhibition in assay [1] was 0.6%; in assay [2] it was 14.2%; in assay [3], 12.7%; in assay [4], 0.35%; in assay [5], -0.05%; in assay [6], -42.8%.
On to `CCOC(=O)CC1CCC(CCCCC2CCC(CC(=O)OCC)CC2)CC1` (stereo not given), for which the growth inhibition was 76% (active) in assay [1]; 44.5% in assay [2]; 80% (active) in assay [3]; 57.4% in assay [4]; 22.2% in assay [5]; 45.2% in assay [6].
In the case of `COc1ccc(/C=C/C=C/C(=O)O)cc1OC`, the growth inhibition is -2.8% in assay [1]; -9.7% in assay [2]; -12.4% in assay [3]; 5.85% in assay [4]; 2.8% in assay [5]; 15.1% in assay [6].
As for `O=[N+]([O-])c1ccc(N=CNc2ccc([N+](=O)[O-])cc2)cc1`, the growth inhibition is -15.9% in assay [1]; -13.1% in assay [2]; -1.5% in assay [3]; -12% in assay [4]; 17.1% in assay [5]; -6.65% in assay [6].
For the compound `NS(=O)(=O)c1ccc(Nc2c3ccccc3nc3cc(Cl)ccc23)cc1`, the growth inhibition was 25.6% in assay [1]; -17.8% in assay [2]; 6.9% in assay [3]; 3.3% in assay [4]; -8.5% in assay [5]; -13.3% in assay [6].
As for `COc1cc(C(=O)O)ccc1OS(=O)(=O)O`, the growth inhibition in assay [1] is -17.4%; in assay [2], -62.5%; in assay [3], -10.7%; in assay [4], -21.6%; in assay [5], -11%; in assay [6], -31.3%.
Take `c1ccc2c(c1)OP1(=NP3(=NP4(=NP5(=N1)Oc1ccccc1-c1ccccc1O5)Oc1ccccc1-c1ccccc1O4)Oc1ccccc1-c1ccccc1O3)Oc1ccccc1-2`: the growth inhibition was 7.8% in assay [1]; 6.3% in assay [2]; -30.5% in assay [3]; -4.1% in assay [4]; -1.1% in assay [5]; 17.2% in assay [6].
For `CNC(=O)OCc1nc(N=[N+]=[N-])n(C)c1COC(=O)NC`, the growth inhibition in assay [1] is -16.9%; in assay [2], -19.1%; in assay [3], -3.65%; in assay [4] it was -31.4%; in assay [5] it was 2.2%; in assay [6] it was -24.4%.
Take `CC1(Nc2ccccc2)OC(=O)c2ccccc21` (stereo not given): the growth inhibition in assay [1] is -14.2%; in assay [2], -13.7%; in assay [3] it was -15.4%; in assay [4] it was -8.85%; in assay [5] it was -7.4%; in assay [6], -0.85%.
For the compound `O=[N+]([O-])c1cc(C(F)(F)F)ccc1Cl`, the growth inhibition in assay [1] is -11.2%; in assay [2], 10.3%; in assay [3], -5.85%; in assay [4], 31.3%; in assay [5], -12.9%; in assay [6], -27.8%.
